Results on 7 compounds are retold here after PubChem BioAssay (NCI).

Compounds without any hit were thinned out: in the full panel of roughly 83,000, 20% have a hit.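 For each line, cells grew in 96-well plates with the test compound present at a single concentration for 48 hours.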 Values without a mark were called inactive. Active and inactive are the calls of the source. Rule for the calls: active = growth percent below 10; inactive = the rest.

Experiment in all cases: NCI-60 one-dose screen, 48 h (100 = growth as untreated, 0 = no growth, -100 = all killed)
One assay deals with NCI-H23 lung. The following applies: 10 µM unless noted.
The next assay deals with NCI-H226 lung. The following applies: 10 µM unless noted.
The test system of another assay is NCI-H322M lung. To be noted: 10 µM unless noted.
A further assay concerns HOP-62 NSCLC. To be noted: 10 µM unless noted.
The next assay deals with NCI-H460 lung. The following applies: 10 µM unless noted.
A further assay relates to HOP-92 NSCLC. The following applies: 10 µM unless noted.
The subject of the next assay is NCI-H522 lung. To be noted: 10 µM unless noted.
A further assay relates to A549/ATCC NSCLC. The following applies: 10 µM unless noted.
A further assay concerns 786-0 renal. The following applies: 10 µM unless noted.
The test system of the next assay is COLO 205 colon. To be noted: 10 µM unless noted.
In the next assay the test system is DU-145 prostate. To be noted: 10 µM unless noted.
Another assay concerns K-562 leukemia. The following applies: 10 µM unless noted.
For a further assay, the system named is MALME-3M melanoma. The following applies: 10 µM unless noted.
The next assay has as its system MDA-MB-231 breast. The following applies: 10 µM unless noted.
For a further assay, the system named is RXF 393 renal. To be noted: 10 µM unless noted.
The subject of another assay is SF-268 CNS. The following applies: 10 µM unless noted.
In the next assay the test system is SF-295 CNS. The following applies: 10 µM unless noted.
A further assay relates to SF-539 CNS. To be noted: 10 µM unless noted.
The subject of a further assay is M14 melanoma. To be noted: 10 µM unless noted.
Another assay deals with UACC-257 melanoma. To be noted: 10 µM.

On to `C/C=C/[C@@H]1C=C[C@@H]2C[C@H](C)CC[C@H]2[C@]1(C)/C(O)=C1/C(=O)[C@H](CO)N(C)C1=O`, for which the growth with NCI-H23 lung is 56.8%; in the assay with NCI-H226 lung, 69.1%; in the assay with NCI-H322M lung, 61.6%; in the assay on HOP-62 NSCLC, 37.9%; in the assay with NCI-H460 lung it was 54.7%; in the assay with HOP-92 NSCLC, 56.9%. The growth in the assay on NCI-H522 lung is 58.2%; with A549/ATCC NSCLC it was 42.3%; in the assay with 786-0 renal, 47.3%; with COLO 205 colon, 78.1%; with DU-145 prostate, 56.5%; with K-562 leukemia, 46.5%. Moreover, the growth in the assay on MALME-3M melanoma is 79.5%; in the assay on MDA-MB-231 breast, 80.1%; with RXF 393 renal, 64.9%; with SF-268 CNS it was 54.8%; with SF-295 CNS, 43.3%; in the assay with SF-539 CNS, 58.5%. The growth in the assay on M14 melanoma is 62.2%.

Regarding `Nc1n[nH]c2cccc(C#Cc3cccc(NC(=O)c4cccc(OC(F)(F)F)c4)c3)c12`, the growth is 35.1% in the assay on NCI-H23 lung; 46.8% in the assay on NCI-H226 lung; 77.3% with NCI-H322M lung; 59.4% with HOP-62 NSCLC; 58.1% with NCI-H460 lung; -9.3% (active) in the assay with HOP-92 NSCLC. The growth with NCI-H522 lung was 49.2%; with A549/ATCC NSCLC it was 71.4%; with 786-0 renal, 65.3%; in the assay with COLO 205 colon it was 49%; in the assay with DU-145 prostate, 71.4%; with K-562 leukemia it was 7.22% (active). The growth with MALME-3M melanoma was 2.17% (active); with MDA-MB-231 breast it was 17.7%; in the assay on RXF 393 renal it was 24.2%; in the assay on SF-268 CNS it was 50.9%; in the assay on SF-295 CNS it was 73.8%; in the assay with SF-539 CNS it was 6.63% (active). Also, the growth in the assay on UACC-257 melanoma was 63.1%; with M14 melanoma, 31%.

For the compound `COc1ccccc1N1CCN(C2=NN=C(c3cccc(Cl)c3)c3ccccc3C2)CC1`, the growth in the assay with NCI-H23 lung is 31.6%; in the assay with NCI-H226 lung, 57.5%; in the assay on NCI-H322M lung, 37%; in the assay with HOP-62 NSCLC it was 34.3%; in the assay with NCI-H460 lung, 1.95% (active); with HOP-92 NSCLC it was 46.8%. The growth with NCI-H522 lung is -27.1% (active); with A549/ATCC NSCLC, 17.2%; with 786-0 renal it was 27%; in the assay on COLO 205 colon, -38.7% (active); with DU-145 prostate, 2.18% (active); with K-562 leukemia, 3.9% (active). The growth in the assay on MALME-3M melanoma was 44.9%; with MDA-MB-231 breast, -3.39% (active); with SF-268 CNS, 22.6%; in the assay on SF-295 CNS it was 19.3%; with SF-539 CNS, -11.6% (active); in the assay on UACC-257 melanoma, 56.3%. Also, in the assay on M14 melanoma, the growth was 6.83% (active).

As for `Cc1ccc(C2CC(c3ccc(Nc4nc(NCCO)nc(Nc5ccc(Cl)cc5)n4)cc3)=Nc3c(N)nc(N)nc3N2)cc1` (centres undefined), the growth with NCI-H23 lung was -81.8% (active); in the assay on NCI-H226 lung, 49.7%; in the assay on NCI-H322M lung, -89.8% (active); with HOP-62 NSCLC, -86.4% (active); in the assay on NCI-H460 lung, -84.8% (active); with HOP-92 NSCLC, 53.4%. The growth in the assay with NCI-H522 lung was -69.4% (active); in the assay on A549/ATCC NSCLC, 57.9%; with 786-0 renal it was -91.9% (active); in the assay with COLO 205 colon it was 29.9%; in the assay with DU-145 prostate it was -90.7% (active); with K-562 leukemia, -53.5% (active). Also, the growth is 95.6% in the assay on MALME-3M melanoma; -74.3% (active) in the assay with MDA-MB-231 breast; -46.7% (active) with SF-268 CNS; 28.9% in the assay on SF-295 CNS; -20.3% (active) in the assay with SF-539 CNS; 113% in the assay with UACC-257 melanoma. The growth in the assay with M14 melanoma was 2.15% (active).

Take `COc1cc2c3c(n(CCCNC4CCCCC4)c(=O)c2cc1OC)-c1cc2c(cc1C3=O)OCO2`: the growth with NCI-H23 lung is -51.7% (active); in the assay on NCI-H226 lung, 82.5%; in the assay on NCI-H322M lung, -80.3% (active); in the assay with HOP-62 NSCLC, -78.9% (active); in the assay on NCI-H460 lung it was -80.1% (active); with HOP-92 NSCLC, 91.5%. Moreover, the growth with NCI-H522 lung is -60.5% (active); with A549/ATCC NSCLC, -87.5% (active); with 786-0 renal, -82.8% (active); in the assay with COLO 205 colon, -79.2% (active); in the assay on DU-145 prostate, -68.4% (active); with MALME-3M melanoma, -46.9% (active). For the same compound, the growth was -78.1% (active) in the assay on MDA-MB-231 breast; 76.6% in the assay on RXF 393 renal; 70.1% in the assay on SF-268 CNS; 66.1% in the assay on SF-295 CNS; -85.5% (active) with SF-539 CNS; 96.9% with UACC-257 melanoma. The growth in the assay with M14 melanoma was 33%.

For the compound `C/C(=C(/c1ccc(O)cc1)c1ccc(OCCN2CCCC2)cc1)c1ccc(Cl)cc1`, the growth in the assay with NCI-H23 lung was 46.8%; in the assay with NCI-H226 lung, 72.3%; in the assay on NCI-H322M lung it was 53.8%; in the assay on HOP-62 NSCLC it was 63.1%; in the assay on NCI-H460 lung, -1.6% (active); in the assay with HOP-92 NSCLC, 50.3%. Also, the growth with NCI-H522 lung was 61.1%; in the assay on A549/ATCC NSCLC it was 47.6%; with 786-0 renal, 45.7%; in the assay on COLO 205 colon, -86.6% (active); in the assay on DU-145 prostate, 65.1%; in the assay on MALME-3M melanoma, -39.9% (active). For the same compound, the growth with MDA-MB-231 breast was 40.9%; in the assay on RXF 393 renal it was 3.89% (active); with SF-268 CNS, 60.9%; in the assay with SF-295 CNS, 67.8%; with SF-539 CNS, 0.146% (active); in the assay on UACC-257 melanoma it was -77.6% (active). In addition, the growth in the assay with M14 melanoma is -64.7% (active).

For the compound `CC1(C)CC[C@]2(C(=O)N3CCCN(CC#N)CC3)CC[C@]3(C)C(=CC[C@@H]4[C@@]5(C)CC[C@H](O)C(C)(C)[C@@H]5CC[C@]43C)[C@H]2C1`, the growth in the assay on NCI-H23 lung was 55.6%; in the assay on NCI-H226 lung, 71.1%; with NCI-H322M lung, 94.9%; in the assay with HOP-62 NSCLC, 70.8%; in the assay with NCI-H460 lung it was 16.8%; with HOP-92 NSCLC, 19.3%. Also, the growth is 67.5% in the assay on NCI-H522 lung; 39.1% with A549/ATCC NSCLC; 68.6% in the assay with 786-0 renal; -15.5% (active) with COLO 205 colon; 78.5% in the assay with DU-145 prostate; 3.77% (active) in the assay on K-562 leukemia. Further, the growth is 77.8% in the assay on MALME-3M melanoma; 55.6% in the assay on MDA-MB-231 breast; 69.2% with SF-268 CNS; 91.7% in the assay with SF-295 CNS; 68.5% in the assay on SF-539 CNS; 50.6% in the assay on UACC-257 melanoma. The growth with M14 melanoma is 65.7%.
